This passage reports inhibition results from PubChem BioAssay AID2599 (Sanford-Burnham Center for Chemical Genomics, 2010).

About 5,800 (1.8%) of roughly 330,000 compounds were called active. What follows is part of a selection rich in actives, with near analogues and random picks from the rest. A number with no mark means an inactive call.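 The calls were made as follows: active = inhibition above about 50% at the single tested dose (limit read from the data); inactive = the rest.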

The assay deals with Sentrin-specific protease 6 (Homo sapiens) (UniProt Q9GZR1). The assay can be described thus: SENP6 protease inhibitors, primary screen, biochemical, luminescence, uHTS (AID 2599).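 Also: plate controls were DMSO wells with enzyme for no effect and DMSO wells lacking enzyme for full effect.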 The conditions noted are these: Recombinant SENP6 catalytic domain, aminoluciferin luminescence; at 10 µM; hits give high values.
Sequence of Sentrin-specific protease 6 (Homo sapiens) (Q9GZR1 628-1112 limits assumed): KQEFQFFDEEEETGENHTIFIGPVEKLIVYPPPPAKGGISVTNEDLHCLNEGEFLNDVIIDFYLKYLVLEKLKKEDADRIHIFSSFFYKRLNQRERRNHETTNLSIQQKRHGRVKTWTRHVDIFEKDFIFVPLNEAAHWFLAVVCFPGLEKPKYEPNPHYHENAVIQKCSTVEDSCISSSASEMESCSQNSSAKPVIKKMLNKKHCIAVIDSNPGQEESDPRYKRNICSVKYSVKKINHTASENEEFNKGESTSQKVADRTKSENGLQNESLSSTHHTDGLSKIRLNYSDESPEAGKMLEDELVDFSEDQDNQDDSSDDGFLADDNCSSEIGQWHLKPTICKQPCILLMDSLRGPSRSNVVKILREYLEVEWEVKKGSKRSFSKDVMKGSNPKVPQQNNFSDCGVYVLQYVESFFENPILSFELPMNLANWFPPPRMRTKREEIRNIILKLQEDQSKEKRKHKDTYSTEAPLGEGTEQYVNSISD
`O=C(Nc1ccccc1C(=O)O)c1cc(S(=O)(=O)N2CCCCC2)cs1`: the inhibition was 15.3%.

Regarding `Cc1ccsc1C(=O)N/N=C/c1ccc([N+](=O)[O-])cc1`, the inhibition is 82.9% (active).

On to `CC(C)c1nc(SCC(=O)NC(=O)NC(C)(C)C)n[nH]1`, for which the inhibition is -25.6%.

As to `O=C(Oc1ccc(Br)cc1C(=S)N1CCOCC1)c1cccc([N+](=O)[O-])c1`, the inhibition is -3.34%.

As to `O=C(CCN1C(=O)[C@H]2CC=CC[C@H]2C1=O)NCc1nc(-c2ccccc2)no1`, the inhibition is -11%.

On to `Cc1cc(C(=O)N2CCC(C(=O)O)CC2)c(C(F)(F)F)o1`, for which the inhibition is -4.3%.

Consider `Cc1cccc(OCC(=O)Nc2ccc(C(=O)O)cc2NC(=O)COc2cccc(C)c2)c1`, for which the inhibition was 10.8%.

For the compound `COc1cccc(NC(=O)c2cc(S(=O)(=O)N3CCc4ccccc43)cn2C)c1`, the inhibition was 3.36%.

Regarding `O=C(COC(=O)c1n[nH]c2ccccc12)Nc1ccccc1Br`, the inhibition was -4.53%.

With `Cc1ccc(NS(=O)(=O)c2cccs2)cc1S(=O)(=O)N1CCCCCC1`, the inhibition was -3.66%.

Take `COc1cccc(N2CC(NC(=O)c3ccc4ccccc4c3)CC2=O)c1` (stereo not drawn): the inhibition is -9.84%.

As for `Cc1coc(C)c1C(=O)CC1(O)C(=O)N(C)c2ccc(Cl)cc21` (stereo not drawn), the inhibition was 0.041%.

For `CS(=O)(=O)N(CC(=O)NC1CCCC1)Cc1ccc(F)cc1`, the inhibition was -6.07%.

Turning to `O=C(NCCS(=O)(=O)NCc1ccc(Cl)cc1)c1ccccc1`, the inhibition was -0.893%.

Regarding `COc1ccc(OCC(=O)NN2Cc3ccccc3C2=N)cc1`, the inhibition is -3.36%.

For the compound `COc1ccc2cc(C(=O)C3CCCN(C(=O)c4sc(C)nc4C)C3)ccc2c1` (stereo not drawn), the inhibition was -16.8%.

Take `C=CCn1c(-c2ccc(Cl)cc2)ccc(C#N)c1=O`: the inhibition was 4.58%.

Take `COc1cccc(/C=C/c2ccc3ccccc3n2)c1OC(C)=O`: the inhibition was 14.1%.

Consider `Cc1ccc(C(=O)O/N=C(\N)c2ccccn2)cc1Cl`, for which the inhibition was 94.1% (active).

With `COc1ccc(OCC(=O)Nc2nnc(-c3ccco3)s2)cc1`, the inhibition is -16.6%.

With `Cc1ccnc(-n2sc3ccccc3c2=O)n1`, the inhibition was 2.11%.

For the compound `COc1cccc(OCC(O)CNC(=O)c2oc3c(C)c(C)ccc3c2C)c1` (stereo not drawn), the inhibition was 95.6% (active).

`O=C1c2ccccc2C(=O)N1CCC#Cc1ccc2cc(C3(O)CCCCC3)oc(=O)c2c1`: the inhibition was -5.78%.

Regarding `CN(c1ccccc1)S(=O)(=O)c1cc(C(=O)Nc2nc3ccccc3[nH]2)ccc1Cl`, the inhibition was 0.946%.

As for `CCNC(=O)CC1C(=O)N(c2ccc(OC)cc2)C(=O)N1CCOC` (stereo not drawn), the inhibition was -17.8%.

For the compound `Cc1nn(CC(=O)Nc2ccc(F)cc2)c(=O)c2ccccc12`, the inhibition is -16.4%.

`CCNC(=S)N1CCN(S(=O)(=O)c2ccc(Cl)s2)CC1`: the inhibition was -2.28%.

As for `O=C(NCC(c1ccco1)N1CCc2ccccc2C1)c1ccccc1Cl` (stereo not drawn), the inhibition was -27.1%.

Regarding `CCOc1cc(/C=N/n2cnnc2)c(Br)cc1O`, the inhibition was 12.6%.

As to `C=C1c2c(Cl)ccc(O)c2C(O)=C2C(=O)[C@]3(O)C(O)=C(C(N)=O)C(=O)[C@@H](N(C)C)[C@@H]3[C@@H](O)C12` (stereo partly drawn), the inhibition was 1.61%.

`COc1ccc(/C=N/n2c(C)cc(C)cc2=O)cc1`: the inhibition was -12.1%.

As for `COc1ccc(CCNC(=O)CCNS(=O)(=O)c2cc(Br)cnc2N)cc1OC`, the inhibition is -5.77%.

For the compound `COc1ccc(CNC(=O)Cc2ccc(-c3ccccc3)cc2)cc1OC`, the inhibition was -23.6%.

On to `Cc1ccccc1NC(=O)CSc1ccc2nnc(-c3ccccn3)n2n1`, for which the inhibition was -3.48%.

With `CC(=O)Oc1ccc2c(c1)C(=O)c1ccccc1C2=O`, the inhibition is 55% (active).

With `Cc1c(Cl)c([N+](=O)[O-])nn1CC(=O)NCCCN1CCOCC1`, the inhibition was -13.8%.

Take `COCCn1nnnc1C(c1cc2ccc(OC)cc2[nH]c1=O)N1CCc2ccccc2C1` (stereo not drawn): the inhibition was 72.7% (active).

As to `Cc1cccc(NC(=O)CSc2nnc(CCCCCNC(=O)OC(C)(C)C)o2)c1C`, the inhibition was 12.1%.

With `Cc1nc2ccc(C(=O)N/N=C/c3ccc(O)cc3)cc2[nH]1`, the inhibition is -6.89%.

For the compound `Cc1cc(O)c(NC(=O)c2ccc(C)c([N+](=O)[O-])c2)cc1C`, the inhibition was -1.6%.

With `N#Cc1c(N2CCCCC2)nc(N)c2c(N)nc(SCC(=O)O)cc12`, the inhibition is 74.6% (active).

On to `Cn1ncc2c(NNC(=O)Cc3cccc4ccccc34)ncnc21`, for which the inhibition is -8.95%.

`COc1cc(OC)cc(C(=O)OCC(=O)Nc2ccc(F)cc2F)c1`: the inhibition is 3.41%.

Take `COc1cccc(C(=O)c2cc3ccc(O)cc3oc2=O)c1`: the inhibition was 101% (active).

In the case of `CS(=O)(=O)n1nc(-c2ccco2)nc1N`, the inhibition is 12.1%.

`CCCCCC(O)c1cccc(OCc2ccc3ccccc3n2)c1` (stereo not drawn): the inhibition is 23%.

As for `COc1ccc(CCNC(=O)CSCc2ccc(Br)cc2)cc1OC`, the inhibition was 1.68%.

`CCCCN(CC)CCNC(=O)CCNC(=O)Cn1ccc2ccccc2c1=O`: the inhibition was -9.66%.

As to `O=C(Nc1sc2c(c1C(=O)O)CCC2)c1ccccc1F`, the inhibition was 94% (active).

With `COc1ccc(-c2oc3ncn(Cc4ccco4)c(=N)c3c2-c2ccc(OC)cc2)cc1`, the inhibition was -13.1%.

Regarding `O=C(O)c1ccccc1C(=O)Nc1nc(-c2ccccc2)cs1`, the inhibition is -12.1%.

Take `O=C(Nc1ccccc1)Nc1ccccc1C(=O)NCc1ccco1`: the inhibition is 75.2% (active).

Take `CCCOc1ccc(NC(=O)CC2C(=O)N(C)C(=S)N2Cc2ccc3c(c2)OCO3)cc1` (stereo not drawn): the inhibition was -5.66%.

As to `COc1ccc(CNC(=O)COc2ccccc2C(=O)c2cnn(-c3ccccc3)c2)cc1OC`, the inhibition was 82.5% (active).

For `CCn1c(NC(=O)c2nn(C)cc2Br)nc2ccccc21`, the inhibition is -7.2%.

As for `CN(Cc1c(F)cccc1Cl)C(=O)CNC(=O)c1ccc2c(c1)OCO2`, the inhibition was -13.3%.

`Cc1cccc(C(=O)OCC(=O)NCC(C)C)c1O`: the inhibition was 9.44%.

For `O=C(Nc1ccnn1C1CCN(Cc2cccc(OCCO)c2)CC1)C1CCCC1`, the inhibition is -17.8%.

For the compound `COc1ccc(CCNC(=O)C(=O)NCC2OCCN2S(=O)(=O)c2cccs2)cc1OC` (stereo not drawn), the inhibition is -6.36%.

Take `COc1ccc(N2C(=O)CCC(C(=O)Nc3ccccn3)C2c2ccc(OC)c(OC)c2)cc1` (stereo not drawn): the inhibition is -4.43%.

Regarding `Cc1cccc(NC(=O)c2cccnc2Cl)n1`, the inhibition was 24.9%.

As to `COc1cc(/C=C/C(=O)OCC(=O)N2CCOCC2)ccc1OCC#N`, the inhibition is 2.81%.

Take `O=C(Cc1ccc(F)cc1)N1CCN=C1SCc1cccc([N+](=O)[O-])c1`: the inhibition was 4.91%.

Turning to `CCOC(=O)CSC1=N/C(=C/c2ccc(-n3cncn3)cc2)C(=O)N1C(C)=O`, the inhibition is 4.91%.

In the case of `O=C(OC1CCOC1=O)c1ccc(-c2nc3ccccc3s2)s1` (stereo not drawn), the inhibition was 97.8% (active).

Consider `Cc1cc(NC(=O)c2ccccc2C)no1`, for which the inhibition was -1.58%.

Consider `Nc1ccn(CC(=O)N2CCN(c3ccccn3)CC2)c(=O)n1`, for which the inhibition is -3.83%.

In the case of `O=C(OCc1ccc(-c2ccccc2)cc1)c1cccc(O)c1`, the inhibition is 2.41%.

`O=C(Nc1ccc(N2CCOCC2)cc1)c1cccc(S(=O)(=O)N2CCOCC2)c1`: the inhibition was -0.135%.

With `COc1ccc(NC(=O)CS(=O)(=O)c2ccccc2)cc1`, the inhibition is 13.2%.

In the case of `COc1cc2ccccc2cc1C(=O)Nc1ccncc1`, the inhibition was -5.66%.

Regarding `c1ccc(CN=C2Nc3ccccc3CS2)nc1`, the inhibition is 52.5% (active).

As to `Fc1ccc(COc2cccc(-c3n[nH]c(=S)o3)c2)cc1`, the inhibition is -20.2%.

With `CSc1ccc(/C=N\NC(=O)CC(=O)NC(C)C)cc1`, the inhibition is -5.21%.

For the compound `C=CCNC(=S)N1CCN(CCN=Cc2c(C)[nH]n(-c3ccc([N+](=O)[O-])cc3)c2=O)CC1`, the inhibition was 1.69%.

As to `CCCn1nnnc1NCc1ccc(CC)cc1`, the inhibition is -6.18%.

For `c1ccc(-n2nnnc2NC2CCCCCC2)cc1`, the inhibition is -14.3%.

On to `Cc1ccc(/C=N/NC(=O)c2cc3ccccc3cc2O)o1`, for which the inhibition was 73.7% (active).

As for `Clc1ccc(Nc2nc(-c3cccs3)cs2)nc1`, the inhibition was 35.3%.

Turning to `CCOc1ccc(C(c2c(C)[nH][nH]c2=O)c2c(C)[nH][nH]c2=O)cc1OCC`, the inhibition is 16.7%.

For `Cc1ccc(-c2cn3cc(C)ccc3n2)cc1`, the inhibition was 65.4% (active).

In the case of `CN1C/C(=C/c2cccs2)C(=O)/C(=C\c2cccs2)C1`, the inhibition was 8.32%.

As for `COc1ccc(C(=O)Nc2ccc3nc(N4CCCCC4)cc(C)c3c2)cc1OC`, the inhibition was -7.43%.

For the compound `CCOC(=O)c1sc(NC(=O)c2sc(C)nc2C)nc1C`, the inhibition was 15.3%.

`Cc1noc(C)c1CSc1nc2cc(S(=O)(=O)N3CCOCC3)ccc2o1`: the inhibition is 3.51%.

As to `Oc1cccc2ccc(/C=C/c3ccc(Br)s3)nc12`, the inhibition was 64.4% (active).

As for `O=C(N/N=C\c1cccnc1)c1cc(-c2ccccc2)nc2c(Cl)cccc12`, the inhibition was -10.9%.

Consider `CC(=O)Nc1cccc(C(=O)OCC(=O)c2ccc3c(c2)OCO3)c1`, for which the inhibition was 83.6% (active).

Take `O=C(Nc1ccccc1)c1cc2ccccc2[nH]1`: the inhibition was 86.2% (active).

With `O=C1c2ccccc2NC(c2ccc(-c3cccc(Cl)c3)o2)N1O` (stereo not drawn), the inhibition was 2.11%.

Take `Cc1c(C(=O)NNC(=O)c2ccncc2)oc2ccccc12`: the inhibition is -3.56%.

`CCCCC(CC)CNC(=O)C(=O)C1C(=O)Nc2ccccc21` (stereo not drawn): the inhibition was -18.1%.

Turning to `CC(=O)Oc1ccc2c(=O)oc(-c3ccc([N+](=O)[O-])cc3)nc2c1`, the inhibition was 32.4%.

`CCN(CC)S(=O)(=O)c1ccc(N2CCOCC2)c(NC(=O)C2CSC3(C)CCC(=O)N23)c1` (stereo not drawn): the inhibition was 4.82%.

As for `C1=C(CCNc2ncnc3c2cnn3-c2ccccc2)CCCC1`, the inhibition is 62.1% (active).

For the compound `COc1ccc(S(=O)(=O)N2CCOCC2)cc1NC(=O)Cc1c(F)cccc1Cl`, the inhibition was 2.93%.

Regarding `O=C(ON=C1CCN(S(=O)(=O)c2ccccc2)CC1)c1ccc(Cl)cc1`, the inhibition was 55.9% (active).

Turning to `O=C(CSC(=S)N1CCOCC1)c1cc(Br)cc(Br)c1O`, the inhibition was -12.1%.

One may read the inhibition as the change of the read-out against control, counted positive when it falls.
